Here are results for 4 molecules from PubChem BioAssay (NCI).

The panel holds about 79,000 compounds, 15% with a hit somewhere; the sample as a whole holds those more often. Values without a mark were called inactive. Calls of active or inactive are those of the source. No stated cut-off is given here; in the data, active means growth inhibition above about 70%; inactive means the rest.

Experiment [1] in a line: NCI Yeast Anticancer Drug Screen. Data for the rad50 strain (AID 155).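 Further: 0% = growth of vehicle-only cultures of the same strain.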 To be noted: S. cerevisiae rad50 strain growth inhibition, stronger effect = higher value. The method, boiled down:
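Inhibition values express reduced yeast growth in compound-treated cultures relative to vehicle-treated controls.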

Experiment [2] in a line: NCI Yeast Anticancer Drug Screen. Data for the mec2-1 strain (AID 157). The settings on record: S. cerevisiae mec2-1 strain, stronger effect = higher value. In outline:
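Growth inhibition is read against vehicle-treated controls after compound exposure of the mec2-1 yeast strain, which is defective in DNA damage repair or cell cycle control.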

Experiment [3] is described as follows: NCI Yeast Anticancer Drug Screen. Data for the sgs1 mgt1 strain (AID 161).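 Further: 0% = growth of cultures given vehicle only.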 The settings on record: S. cerevisiae sgs1 mgt1 strain, stronger effect = higher value. The method, boiled down:
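Percent growth inhibition was derived by comparing compound-exposed mutant yeast with vehicle-exposed cultures. The strain carries alterations in DNA damage repair.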

Experiment [4] is described as follows: NCI Yeast Anticancer Drug Screen. Data for the cln2 rad14 strain (AID 165).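 Further: 0% = growth equal to vehicle treated cultures.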 The settings on record: S. cerevisiae cln2 rad14 strain, stronger effect = higher value. The method, boiled down: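 Growth inhibition, relative to vehicle-treated controls, is the read-out. The test organism is a yeast strain with defined genetic alterations, cln2 rad14.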
A short description of experiment [5]: NCI Yeast Anticancer Drug Screen. Data for the bub3 strain (AID 167). The settings on record: S. cerevisiae bub3 mutant strain, stronger effect = higher value. In outline: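 Steps: expose the mutant yeast strain to compound; grow alongside vehicle-treated cultures; measure growth; express inhibition against the vehicle cultures.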
The nature of experiment [6]: NCI Yeast Anticancer Drug Screen. Data for the mlh1 rad18 strain (AID 175). The settings on record: S. cerevisiae mlh1 rad18 strain growth inhibition, stronger effect = higher value. In outline:
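Cells of a genetically altered yeast strain, deficient in DNA damage repair, were treated with compound. Their growth was then compared with that of vehicle-treated cultures to give inhibition.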

Setting [7] is: at 5.0 µM (retest, dose inferred, filed as 0.5).
Where [8] appears, read: at 50.0 µM (retest, dose inferred, filed as 5.0).

In the case of `CC(=O)OC1CCC2(C)C(=CCC3C2CCC2(C)C(C(C)N)CCC32)C1` (configuration not stated), the growth inhibition in experiment [1] (setting [7]) is 8%; in experiment [1] (setting [8]), 98% (active); in experiment [1] (at 50.0 µM), 98.3% (active); in experiment [2] (setting [7]), 18%; in experiment [2] (setting [8]) it was 98% (active); in experiment [2] (at 50.0 µM), 98.7% (active). For the same molecule, the growth inhibition is 18% in experiment [3] (setting [7]); 98% (active) in experiment [3] (setting [8]); 93% (active) in experiment [3] (at 50.0 µM); -62% in experiment [4] (setting [7]); 96% (active) in experiment [4] (setting [8]); 70.8% (active) in experiment [4] (at 50.0 µM). Besides, the growth inhibition in experiment [5] (setting [7]) is 1%; in experiment [5] (setting [8]), 78% (active); in experiment [5] (at 50.0 µM), 95.8% (active); in experiment [6] (setting [7]), 8%; in experiment [6] (setting [8]), 98% (active); in experiment [6] (at 50.0 µM), 98.1% (active).
For `O=C(C(=Cn1c(=S)[nH]c2ccc([N+](=O)[O-])cc21)C(=O)c1ccccc1)c1ccccc1`, the growth inhibition is -10% in experiment [1] (setting [7]); 3% in experiment [1] (setting [8]); 98% (active) in experiment [1] (at 50.0 µM); -14% in experiment [2] (setting [7]); -2% in experiment [2] (setting [8]); 92.5% (active) in experiment [2] (at 50.0 µM). Moreover, the growth inhibition in experiment [3] (setting [7]) is -7%; in experiment [3] (setting [8]), 1%; in experiment [3] (at 50.0 µM), 92.2% (active); in experiment [4] (setting [7]), -23%; in experiment [4] (setting [8]) it was -17%; in experiment [4] (at 50.0 µM), 74.8% (active). Besides, the growth inhibition in experiment [5] (setting [7]) is -5%; in experiment [5] (setting [8]) it was 6%; in experiment [5] (at 50.0 µM), 94.9% (active); in experiment [6] (setting [7]), -4%; in experiment [6] (setting [8]) it was 0%; in experiment [6] (at 50.0 µM), 96.3% (active).
On to `Cc1nc(C(N)=S)sc1/C(CC(=O)C(=O)Nc1cccc2ccc(O)cc12)=N\NC(=O)c1ccncc1`, for which the growth inhibition in experiment [1] (setting [7]) was 25%; in experiment [1] (setting [8]), 31%; in experiment [1] (at 50.0 µM), 21.8%; in experiment [2] (setting [7]), 16%; in experiment [2] (setting [8]) it was 18%; in experiment [2] (at 50.0 µM) it was 7.5%. Also, the growth inhibition in experiment [3] (setting [7]) is 9%; in experiment [3] (setting [8]), 28%; in experiment [3] (at 50.0 µM), -4.85%; in experiment [4] (setting [7]) it was 14%; in experiment [4] (setting [8]) it was 33%; in experiment [4] (at 50.0 µM), -10.8%. Moreover, the growth inhibition is 32% in experiment [5] (setting [7]); 29% in experiment [5] (setting [8]); 13.1% in experiment [5] (at 50.0 µM); 14% in experiment [6] (setting [7]); 35% in experiment [6] (setting [8]); 16.4% in experiment [6] (at 50.0 µM).
Consider `O=C1C=C(O)c2cc(Br)ccc2C1=O.[Ag]`, for which the growth inhibition in experiment [1] (setting [7]) is 99% (active); in experiment [1] (setting [8]) it was 99% (active); in experiment [1] (at 50.0 µM), 99.6% (active); in experiment [2] (setting [7]), 100% (active); in experiment [2] (setting [8]), 99% (active); in experiment [2] (at 50.0 µM), 99.5% (active). The growth inhibition in experiment [3] (setting [7]) was 100% (active); in experiment [3] (setting [8]) it was 99% (active); in experiment [3] (at 50.0 µM), 99.7% (active); in experiment [4] (setting [7]), 99% (active); in experiment [4] (setting [8]), 99% (active); in experiment [4] (at 50.0 µM) it was 99.5% (active). For the same molecule, the growth inhibition in experiment [5] (setting [7]) was 100% (active); in experiment [5] (setting [8]), 99% (active); in experiment [5] (at 50.0 µM) it was 99.7% (active); in experiment [6] (setting [7]), 99% (active); in experiment [6] (setting [8]), 99% (active); in experiment [6] (at 50.0 µM), 99.1% (active).
